Where “and” joins values, the source holds several entries; their conditions need not be identical. Identical values can stand only once. Inconclusive results are not listed. Where a call stands in place of a potency, no number is given. A number with no mark means an inactive call. Calls of active or inactive are those of the source.
These compounds were tested against Glucocorticoid receptor (Homo sapiens) (UniProt P04150) (assay: qHTS assay for small molecule agonists of glucocorticoid receptor signaling (AID 588532; active = well fitted curve in the direction sought with a large enough effect in the signal ratio, with a control signal flat; the % refers to the signal ratio)). Settings: HeLa MMTV-bla, beta-lactamase ratio, agonist, 18 h; active compounds read high; percent of dexamethasone control, DMSO zero.
How it was run: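 HeLa GRE-bla reporter cells; 18 h compound exposure at 37 C; 2 h CCF4 loading at room temperature; fluorescence at 460 and 530 nm; EC50 by Hill equation.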

Chain of Glucocorticoid receptor (Homo sapiens) (P04150 whole entry, looked up): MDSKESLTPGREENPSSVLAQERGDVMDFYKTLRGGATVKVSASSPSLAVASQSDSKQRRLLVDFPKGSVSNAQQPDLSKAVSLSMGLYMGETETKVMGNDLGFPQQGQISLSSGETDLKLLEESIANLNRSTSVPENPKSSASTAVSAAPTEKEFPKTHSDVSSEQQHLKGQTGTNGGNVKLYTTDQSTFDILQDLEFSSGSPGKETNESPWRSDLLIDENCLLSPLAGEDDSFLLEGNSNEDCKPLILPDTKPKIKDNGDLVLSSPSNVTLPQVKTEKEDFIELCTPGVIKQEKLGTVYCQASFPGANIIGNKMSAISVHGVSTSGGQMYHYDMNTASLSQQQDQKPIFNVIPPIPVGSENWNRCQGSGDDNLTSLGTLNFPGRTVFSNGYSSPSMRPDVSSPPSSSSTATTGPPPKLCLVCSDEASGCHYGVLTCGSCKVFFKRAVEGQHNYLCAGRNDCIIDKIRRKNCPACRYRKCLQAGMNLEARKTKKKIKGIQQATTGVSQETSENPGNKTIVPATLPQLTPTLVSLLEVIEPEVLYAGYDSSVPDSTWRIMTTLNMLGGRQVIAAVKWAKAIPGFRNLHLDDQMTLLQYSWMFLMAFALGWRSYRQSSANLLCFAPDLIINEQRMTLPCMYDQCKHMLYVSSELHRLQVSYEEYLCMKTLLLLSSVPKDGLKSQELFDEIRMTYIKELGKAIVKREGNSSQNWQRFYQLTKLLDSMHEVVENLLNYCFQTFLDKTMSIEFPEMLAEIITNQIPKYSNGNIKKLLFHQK

Row | Compound | activation
1 | CCO[Si](CCCN)(OCC)OCC | 5.03% and 9.33%
2 | Clc1cc(Cl)c(Cl)cc1Cl | 3.81% and -2.02%
3 | CCO | -4.6%
4 | C=CC(=O)OCCOCCOCCOCCOC(=O)C=C | -5.18%
5 | Clc1cc(Cl)c(Cl)c(Cl)c1Cl | -4.89% and 1.1%
6 | CCCCC(CC)CN (stereo not given) | -3.51% and -4.52%
7 | c1ccc2c(c1)[nH]c1ccccc12 | -0.462% and 14.4%
8 | OCCNCCO | -6.89% and -4.55%
9 | Nc1ccc(Cl)cc1Cl | -1.05% and -10.1%
10 | CCC(C)c1ccccc1O (stereo not given) | -11.6% and -11.3% and 1.07%
11 | Cc1ccc(N)c([N+](=O)[O-])c1 | 2.77% and 13.2%
12 | CCCCOCCO | -3.83% and -1.18%
13 | CC(=O)OC/C=C(\C)CCC=C(C)C | 3.31% and -2.94%

The compounds below were run against Glucocorticoid receptor (Homo sapiens) (UniProt P04150) (assay: qHTS assay for small molecule antagonists of glucocorticoid receptor signaling (AID 588533; active = well fitted inhibition curve with a large enough effect in the signal ratio, with a control signal flat, not every such curve was filed as active; the % refers to the signal ratio;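 also: cells stimulated with 2 nM dexamethasone as agonist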; also: potency is read from the fitted curve at half-maximal effect)). Settings: HeLa MMTV-bla, GRE beta-lactamase ratio, antagonist mode, 18 h; series mostly up to 76.8 µM; activity change, negative = inhibition: at the top concentration.
How it was run: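 Antagonist-mode qHTS: compound titrations added to GRE-bla HeLa cells, then dexamethasone 2 nM final; 18 h, 37 C. CCF4 FRET fluorescence normalized to dexamethasone and DMSO; IC50 from Hill fit.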

Row | Compound | Potency | activity change, negative = inhibition [%]
14 | CCCN(CCC)C(=O)SCC | inactive | 
15 | COc1ccc2nc(N)sc2c1 | inactive | 
16 | ClCCCl | inactive | 
17 | CCC(O)OC(O)CC (stereo not given) | inactive | 
18 | C=Cc1ccccc1Cl |  | -12.9
19 | c1ccc2c(c1)c1cccc3ccc4cccc2c4c31 | inactive | 
20 | CCCCCCCCO | inactive | 
21 | CC(C)=CCCC(C)CCO (stereo not given) | inactive | 
22 | O=[N+]([O-])c1cccc(Cl)c1Cl | inactive | 
23 | CCO[Si](CCCN)(OCC)OCC | inactive | 
24 | Clc1cc(Cl)c(Cl)cc1Cl | inactive | 
25 | CCO |  | 1.38
26 | C=CC(=O)OCCOCCOCCOCCOC(=O)C=C | 39.8 µM (active) | 
27 | Clc1cc(Cl)c(Cl)c(Cl)c1Cl | inactive | 
28 | CCCCC(CC)CN (stereo not given) | inactive | 
29 | c1ccc2c(c1)[nH]c1ccccc12 | inactive | 
30 | OCCNCCO | inactive | 
31 | Nc1ccc(Cl)cc1Cl | inactive | 
32 | CCC(C)c1ccccc1O (stereo not given) | inactive | 
33 | Cc1ccc(N)c([N+](=O)[O-])c1 |  | 0.282
34 | CCCCOCCO | inactive | 
35 | CC(=O)OC/C=C(\C)CCC=C(C)C | inactive | 

— PubChem BioAssay (NCATS)
